Assay results as given in PubChem BioAssay (NCI).
About 83,000 compounds went through this panel and 20% of them were active in at least one assay; those are over-represented in the sample as a whole.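 Assay: single dose, 48 h. Readout: percent growth (0 = no net growth; negative = cell death). Active: <10.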 Unmarked numbers belong to inactive results. The source made the active and inactive calls.

What follows are compounds tested on BT-549 breast (assay: NCI-60 one-dose screen, 48 h (100 = growth as untreated, 0 = no growth, -100 = all killed)). Conditions: 10 µM unless noted.
Method: Growth inhibition of the BT-549 human tumor cell line is measured as a screen for anti-cancer activity. Cells are grown in 96 well plates and exposed to the test compound for 48 hours. Compounds are tested at a single concentration, which is 10^-5 M for most compounds. The reported endpoint is percent growth (GI% or GIPRCNT), where numbers from 0 - 100% represent growth inhibition, and numbers from -100% - 0 represent cell death. For example, a value of 40 represents 60% growth inhibition. A value of 0 means no net growth occurred over the course of the experiment. A value of -40 indicates 40% of cells at the beginning of the experiment died by the end of the experiment. A value of -100 means all cells are dead at the end of the experiment.
NCI-60 Human Tumor Cell Lines Screen was performed using the standard one-dose NCI protocol, which is described in more detail at https://dtp.cancer.gov/discovery_development/nci-60/default.htm.
Compounds with GIPRCNT values below 10 were considered active. Activity score was based on GIPRCNT using the following formula: […]
Score is 0 for GIPRCNT values of 100 or above, 50 for GIPRCNT values of 0, and 100 for GIPRCNT values of -100.
For `COC(=O)C1=C(C(=O)ON)[C@@H]2C=C[C@@]1([C@@H](Cc1ccccc1)Nc1ccccc1)O2`, the growth was 118%. `CC(C)(C)c1cc(C=O)cc(C(C)(C)C)c1O` showed a growth of 92.5%. Work on `CCNC(=O)Oc1ccc(/C(=C(\C)c2ccccc2)c2ccc(OCCN3CCCCC3)cc2)cc1` yielded a growth of 65.2%. With `C=C1C(=O)O[C@H]2[C@H]1CC/C(CNC(=O)/C=C/c1cccc(OC)c1)=C\CC[C@@]1(C)O[C@@H]21` the growth was -12.3% (active). `CN(C)CC(O)c1ccc(/C=C/c2ccc(Cl)cc2)cc1` (stereo not given) was tested, and the growth was 78.8%. For `COc1cc(OC)cc(C(=O)C[n+]2cccc3cc[nH]c32)c1`, the growth was 102%. Compound `CCOC(=O)c1cc(C(=O)c2ccc(OC)cc2)n2ccc(/C=C/c3cc[n+](CC(=O)c4ccc(OC)cc4)cc3)cc12` has a growth of 86%. With `CN1CCN(c2ccc(NC3=C(Cl)C(=O)c4ncccc4C3=O)cc2C(F)(F)F)CC1` the growth was 89.8%. `O=C(/C=C(O)/C=C/c1ccc(SC(F)(F)F)cc1)/C=C/c1ccc(SC(F)(F)F)cc1` showed a growth of 82.5%. `NS(=O)(=O)c1ccc(CCn2c(SCC(=O)c3ccc(Cl)cc3)nc3ccccc3c2=O)cc1` was tested, and the growth was 99%. `COc1cc(C2=C(c3cn(C)c4ccccc34)COC2=O)cc(OC)c1OC` showed a growth of 16.7%. With `CCN(CC)c1ccc(/C=N/NC(=O)CSc2nc3ccccc3c(=O)n2CCc2ccc(S(N)(=O)=O)cc2)c(O)c1` the growth was 45.2%. `COc1cccc2c1c1nc3cc(C)c(C)cc3nc1n2CCN(C)C` showed a growth of 68.8%. For `CC(C)(C)[Si](C)(C)OC1[C@@H](O[Si](C)(C)C(C)(C)C)[C@@H](CNC(=O)NC(=O)CCl)O[C@H]1n1cnc2c(NC(=O)Nc3ccccc3)ncnc21` (stereo not given in full), the growth was -85.9% (active). `N#Cc1c(NC(=O)NCc2ccccc2)sc2c1CCCCC2` was tested, and the growth was 26.2%. Work on `CC(=O)N1N=C(c2ccc(-n3ccc(C(F)(F)F)n3)c(F)c2)CC1c1ccc[nH]1` (stereo not given) yielded a growth of 111%. With `N=C1C(c2nc3ccccc3s2)=C(O)CN1c1cc(Cl)cc(Cl)c1` the growth was 71.3%. `COc1cc2nc(-c3ccc(C(F)(F)F)cc3)cc(OCCN3CCCCC3)c2cc1OC` gave a growth of 40.4%. Compound `O=C(CCN1CCCC1)Nc1ccc2c(NCCCc3ccccc3)c3ccccc3nc2c1` has a growth of 47.7%. `CCCCCC(=O)Oc1ccc(/C(=C(/C)Cc2ccc(OC)cc2)c2ccc(OCCCN(C)C)cc2)cc1` was tested, and the growth was 88.8%. In the case of `CCNC(=O)Oc1ccc(/C(=C(\C)c2ccccc2)c2ccc(OCCCN(C)C)cc2)cc1`, the growth is reported as 70.7%. In the case of `CCCCCCCCOc1ccc(/C=N/Nc2cc(C)nc3ccc(Br)cc23)cc1`, the growth is reported as 95.6%. Work on `COc1ccc(/C=C2\Oc3cc(OCCCCCN4CCCCC4)ccc3C2=O)cc1OC` yielded a growth of 69.4%. For `CNC(=O)c1cc(Cn2nc(C)c(NC(=O)Nc3ccc(Cl)c(C(F)(F)F)c3)c2C)ccn1`, the growth was 98.6%. With `Cn1cc(-c2nc(-c3c[nH]c4c(Cl)nccc34)cs2)c2cc(F)ccc21` the growth was 118%. `CN1CCN(CCNc2nccc(-c3c(-c4cccc(O)c4)nc4sccn34)n2)S1(=O)=O` showed a growth of 52.3%. Compound `COc1ccc(/C=C/c2nc(Nc3cccc(NC(C)=O)c3)c3ccccc3n2)cc1` has a growth of 92.1%. With `Cc1c(C(=O)NCCC(=O)NO)sc2ncnc(Nc3ccc(F)c(Cl)c3)c12` the growth was 114%. `C=C(CBr)[C@@H]1CC[C@]2(COC(C)=O)CC[C@]3(C)[C@H](CC[C@@H]4[C@@]5(C)CCCNC(C)(C)[C@@H]5CC[C@]43C)[C@@H]12` gave a growth of 36.2%. `COc1cc2c(c(OC)c1OC)CCC(c1cccc(NC(=O)c3cccc(Br)c3)c1)O2` (stereo not given) was tested, and the growth was 103%. With `N#CC1C(C#N)C(C(=O)c2ccc(Br)cc2)N2c3ccccc3C=CC12` (stereo not given) the growth was 93.2%. Work on `Cc1cccc(C)c1N=c1oc2ccc(Cl)cc2nc1-c1ccccc1O` yielded a growth of 107%. `Nc1c(C(=O)Nc2cccc3cnccc23)sc2nc3c(cc12)C(=O)CCC3` showed a growth of 83.4%. With `CCOC(=O)Oc1c(OC)cc(C(=O)c2ccc(OC)c(OC(=O)CCl)c2OC)cc1OC` the growth was 42.4%. With `c1ccc(-c2c(-c3ccccc3)[n+](Cc3ccc4ccccc4c3)c(-c3cccc4ccccc34)n2Cc2ccc3ccccc3c2)cc1` the growth was -63.7% (active). With `O=S(=O)(NCCNc1nccc(-c2c(-c3cccc(O)c3)nc3occn23)n1)c1cccc(F)c1` the growth was 104%. `N#C/C(=C\c1ccc([N+](=O)[O-])s1)c1nc2cc(Br)ccc2s1` was tested, and the growth was -13% (active). `COc1ccc(/C=C2\COc3ccc(-c4ccccc4)cc3C2=O)c(OC)c1` showed a growth of 91.2%. Compound `COc1cccc(-c2cc(C(=O)Nc3ccc(/C=C/c4ccc(OC5CCN(C)CC5)cc4)cc3)ccc2OC)c1` has a growth of 23.1%. `Cn1c(N2NC(=O)C(N=Nc3ccc(S(N)(=O)=O)cc3)C2=O)nc(-c2ccco2)c(C#N)c1=O` (stereo not given) showed a growth of 109%.
